Laboratory results published in PubChem BioAssay (NCI).
This is part of a sample that, as a whole, favours compounds with a hit. Of some 83,000 tested, about 20% had one in any assay.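 Testing used 96-well plates and a 48-hour single-concentration exposure. Example: -40 means 40% of the starting cells died.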 A number with no mark means an inactive call. Activity calls are given as the source filed them. How the source made its calls: active means growth percent below 10; inactive means the rest.

Legend:
Test in all cases: NCI-60 one-dose screen, 48 h (100 = growth as untreated, 0 = no growth, -100 = all killed)
Details in all cases: 10 µM unless noted
SR leukemia = system: SR leukemia
RPMI-8226 leukemia = system: RPMI-8226 leukemia
OVCAR-5 ovarian = system: OVCAR-5 ovarian
OVCAR-4 ovarian = system: OVCAR-4 ovarian
SK-OV-3 ovarian = system: SK-OV-3 ovarian
IGROV1 ovarian = system: IGROV1 ovarian
OVCAR-3 ovarian = system: OVCAR-3 ovarian
HS 578T breast = system: HS 578T breast
NCI/ADR-RES ovarian = system: NCI/ADR-RES ovarian
T-47D breast = system: T-47D breast
BT-549 breast = system: BT-549 breast
MDA-MB-435 melanoma = system: MDA-MB-435 melanoma
SW-620 colon = system: SW-620 colon
MCF7 breast = system: MCF7 breast
HCT-116 colon = system: HCT-116 colon
HCC-2998 colon = system: HCC-2998 colon
KM12 colon = system: KM12 colon
OVCAR-8 ovarian = system: OVCAR-8 ovarian

Row | Compound | growth (SR leukemia) | growth (RPMI-8226 leukemia) | growth (OVCAR-5 ovarian) | growth (OVCAR-4 ovarian) | growth (SK-OV-3 ovarian) | growth (IGROV1 ovarian) | growth (OVCAR-3 ovarian) | growth (HS 578T breast) | growth (NCI/ADR-RES ovarian) | growth (T-47D breast) | growth (BT-549 breast) | growth (MDA-MB-435 melanoma) | growth (SW-620 colon) | growth (MCF7 breast) | growth (HCT-116 colon) | growth (HCC-2998 colon) | growth (KM12 colon) | growth (OVCAR-8 ovarian)
1 | COc1cc(C2CC(c3cccc(Br)c3)=NN2C(C)=O)cc(OC)c1OC (configuration not stated) | 46.3% | 4.29% (active) | 46.5% | 41.7% | 45.3% | -17.3% (active) | -22% (active) | 34.6% | -19.5% (active) | 69.7% | -8.75% (active) | -51.2% (active) | 24.8% | 22.8% | 17.2% | -31% (active) | 16.9% | –
2 | [O-][n+]1c2ccccc2[n+]([O-])c2c3ccccc3[nH]c21 | 95.6% | 57.9% | 21% | 34.4% | 42.8% | – | -20.6% (active) | 96.3% | – | 2.23% (active) | 81.3% | 110% | 45.4% | 19.4% | 10.3% | 69.2% | 90.1% | –
3 | CCOC(=O)c1c2c(n(-c3ccc(C#N)cc3)c1-c1ccccc1)C=CCC2 | 92.1% | 85.8% | 96.7% | 77.2% | 89.6% | 77.9% | 105% | 99.3% | 94% | 72.6% | 97.8% | 95.3% | 96.9% | 76.4% | – | 90.5% | 91.8% | –
4 | COc1cc(C(=O)N2N=C(c3ccc(S(C)(=O)=O)cc3)CC2c2ccco2)cc(OC)c1OC (configuration not stated) | 8.01% (active) | 44.6% | 89.5% | 84.1% | 84.3% | – | 5% (active) | 74.9% | 63.1% | 59.3% | 48.5% | 6.67% (active) | 42.3% | 37% | 50.6% | 59.9% | 49.7% | –
5 | CCCC1CCC(O)(C(C)(O)C(=O)NC2C(=O)N3NCCCC3C(=O)N(O)C(C)C(=O)N3NCCCC3C(=O)N3NCC(O)CC3C(=O)NC(C)C(=O)OC2C(C)C)OC1CC (configuration not stated) | -87.6% (active) | – | -98.4% (active) | -81% (active) | -96.3% (active) | -40% (active) | -89.9% (active) | -78.1% (active) | -76.7% (active) | -77.8% (active) | -67.3% (active) | -74.6% (active) | -97.3% (active) | -83% (active) | -57.2% (active) | -93.6% (active) | -88.5% (active) | -71.8% (active)
6 | COc1cc2cc(Oc3ccc(NC(=O)Nc4cc(C(F)(F)F)cc(C(F)(F)F)c4)cc3)c(C)nc2cc1OCCN1CCOCC1 | -34.9% (active) | – | 46.6% | 17.9% | 22.7% | 33.5% | 9.29% (active) | 60.6% | 9.17% (active) | 26.1% | 68.1% | 22.3% | 20.3% | 7.15% (active) | 10.3% | 38.6% | 13.3% | 17.2%
7 | Cc1ccc(-c2nc(N3CCN(CC(=O)Nc4ccc(Cl)c(C(F)(F)F)c4)CC3)c3ccccc3n2)cc1 | 87.2% | – | 89.9% | 102% | 84.7% | 99.8% | 102% | 97.2% | 86.5% | 74.7% | 94.2% | 94.6% | 91.7% | 74.7% | 79.2% | 112% | 94.2% | 88.9%
8 | CNCCCNc1nc2ccccc2c2c(=O)c3cc(F)ccc3sc12 | -35.9% (active) | – | 66.3% | 19.9% | 75.4% | 41.4% | -1% (active) | 37.8% | 21.4% | 22.4% | 86.7% | -85.3% (active) | -71.4% (active) | -44.8% (active) | -67% (active) | -88.3% (active) | -44.4% (active) | 28%
9 | NCCOc1ncccc1/C=C1\c2ccccc2-c2ccc(C(F)F)cc21 | 2.72% (active) | – | 69.6% | 83.9% | 64.3% | 32.5% | 76.2% | 53.4% | 57.4% | 51.5% | 87.3% | 82.3% | 38.4% | 21.6% | 42.1% | 24.2% | 78.8% | 56.4%
10 | CCCCOc1nc2ccc(OC)cc2cc1-c1cc(-c2ccc(Cl)cc2)nc(-c2ccc(Cl)cc2)c1 | 107% | – | 98.7% | 99.5% | 108% | 105% | 112% | 100% | 105% | 97.4% | 105% | 107% | 102% | 97.5% | 102% | 109% | 104% | 104%
11 | O=c1c2cc(F)ccc2sc2c(NCCCNCCO)nc3ccccc3c12 | -45.1% (active) | – | 63.4% | 33.3% | 79.7% | 22.4% | -14.6% (active) | 34.5% | 32.4% | 22.9% | 66.2% | -82.5% (active) | -78.3% (active) | -51.2% (active) | -94.1% (active) | -90.8% (active) | -77% (active) | 26%
12 | O=C(Nc1ccc(F)cc1F)c1cc(F)ccc1O | 4.78% (active) | – | 23.3% | 21% | 4.34% (active) | 21.4% | 1.72% (active) | 12% | 6.3% (active) | 6.93% (active) | 8.69% (active) | 14.6% | 20.8% | 4.23% (active) | 12.8% | 27.9% | 8.7% (active) | 14.9%
13 | Oc1ccc(C#CCOc2ccccc2)cc1CNCCN(Cc1ccccn1)Cc1ccccn1 | -4.08% (active) | – | 27.2% | 11.3% | 18% | 13.4% | 12.1% | 35.5% | 0.625% (active) | 14.4% | 37.7% | 32.6% | 15.6% | 4.05% (active) | 9.79% (active) | 28.4% | 18.9% | 15.2%
14 | N#C/C(=C\c1ccc(F)cc1)n1nc2cccc(F)c2n1 | 13.7% | – | 79.7% | 34% | 74.9% | 73.1% | -3.76% (active) | 27.6% | 8.9% (active) | 33% | 60.8% | -55.4% (active) | 18.9% | 14.1% | 20.8% | 93.8% | 16.4% | 81.2%
15 | O=C1c2cccc3cccc(c23)C(=O)N1Nc1nc(N2CCOCC2)nc(N2CCN(c3ccccc3)CC2)n1 | 23.7% | – | 83.8% | 79.9% | 54.8% | 32.9% | 11.2% | 42.9% | 37.8% | 37.3% | 37.8% | -12.6% (active) | 32.6% | 17.9% | 31.2% | 77.6% | 48.5% | 71.6%
16 | COc1ccc2sc3c(NCCO)nc4ccccc4c3c(=O)c2c1 | 83.9% | – | 102% | 114% | 110% | 113% | 122% | 95.4% | 99.6% | 88.5% | 100% | 106% | 101% | 47% | 92.7% | 115% | 89% | 92.1%
17 | CCCCOc1nc2c(C)cccc2cc1-c1cc(-c2ccc(Cl)cc2)nc(-c2ccc(Cl)cc2)c1 | 92.2% | – | 96.6% | 110% | 103% | 105% | 111% | 92.4% | 108% | 99% | 101% | 102% | 98.4% | 96.9% | 99.5% | 108% | 97.7% | 97.4%
18 | COc1ccc(/C=C2\Oc3cc(OCCN4CCC(Cc5ccccc5)CC4)ccc3C2=O)cc1OC | -1.05% (active) | – | 93.4% | 79.3% | 87.8% | 82.1% | 87% | 74.6% | 70.9% | 60.7% | 64.2% | 76.5% | 40.8% | 49.2% | 49% | -2.67% (active) | 68.2% | 39.1%
